Source: PubChem
Shown are actives, neighbours in structure and some others; about 3.1% of the full set was active somewhere.
UBC13 polyUb = human UBC13 polyubiquitination inhibition | hit rate 0.47% among 330,000 | P61088 | AID 485273 | UBC13 polyubiquitin chain formation, TR-FRET | inhibition, % at 20 µM; in the data active means inhibition above about 45%, passing the limit was not always enough
MEKK3 PB1 HTS = modulators (inhibitors or enhancers) of MEK5 binding to human MEKK3 PB1 domain | hit rate 1.4% among 290,000 | bead-based flow cytometry, Alexa488-MEK5 binding to MEKK3; actives lie on both sides; 0 = blocked by unlabeled MEK5, 100 = vehicle | AID 1529 | Q99759 | binding response (% of control), % at 10 µM;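 active means binding response more than 3 SD above or below the average of its plate-row segment, actives on both sides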;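 further: Alexa488 bead fluorescence after subtracting the streptavidin-only scavenger bead signal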
ATG4B inh = blocks human ATG4B protease cleavage of LC3 substrate; Q9Y4P1; ATG4B cleavage of LC3-PLA2, NBD-HPC fluorescence, 1 h; hit rate 0.51% among 340,000; inhibition, % at 8.33 µM; in the data active means inhibition above about 40%
MEKK2mut PB1 HTS = signal of MEK5 binding to mutant human MEKK2 PB1 domain. bead flow cytometry, Alexa488-MEK5 binding to MEKK2 mutant. percent response, % at 10 µM. hit rate 0.35% among 290,000; in the data active means percent response above about 24%, passing the limit was not always enough
PREPL inhibitor = inhibits the human prolyl oligopeptidase-like enzyme | Q4J6C6 | recombinant PREPL, fluorescence polarization activity-based probe | inhibition, % at 5.96 µM | hit rate 0.68% among 320,000; in the data active means inhibition above about 43%
Target sequence (Q4J6C6 whole entry, looked up): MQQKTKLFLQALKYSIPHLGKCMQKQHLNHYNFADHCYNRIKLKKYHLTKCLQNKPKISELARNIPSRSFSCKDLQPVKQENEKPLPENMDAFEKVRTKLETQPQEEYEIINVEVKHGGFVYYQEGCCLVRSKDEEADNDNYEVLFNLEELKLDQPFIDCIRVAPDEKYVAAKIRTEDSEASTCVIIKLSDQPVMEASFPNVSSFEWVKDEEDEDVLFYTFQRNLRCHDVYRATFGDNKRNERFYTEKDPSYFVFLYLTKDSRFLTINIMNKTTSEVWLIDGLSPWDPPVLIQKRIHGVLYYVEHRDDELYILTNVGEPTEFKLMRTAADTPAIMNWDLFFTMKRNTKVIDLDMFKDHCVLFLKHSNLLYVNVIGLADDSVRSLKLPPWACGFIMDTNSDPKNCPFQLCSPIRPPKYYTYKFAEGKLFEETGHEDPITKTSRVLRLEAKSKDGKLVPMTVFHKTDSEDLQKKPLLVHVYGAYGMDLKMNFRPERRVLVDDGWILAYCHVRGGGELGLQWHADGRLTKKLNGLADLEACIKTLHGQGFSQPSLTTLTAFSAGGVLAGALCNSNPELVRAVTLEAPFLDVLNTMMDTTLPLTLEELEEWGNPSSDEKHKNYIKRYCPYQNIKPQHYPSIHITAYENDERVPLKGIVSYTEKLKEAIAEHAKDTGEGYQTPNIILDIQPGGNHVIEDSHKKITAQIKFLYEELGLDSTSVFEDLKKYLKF
MEKK2 WT-MEK5 = raises or lowers MEK5 binding to wildtype human MEKK2 PB1 domain | binding response (% of control), % at 10 µM | bead flow cytometry, Alexa488-MEK5 binding to MEKK2 WT; actives lie on both sides | hit rate 1.1% among 290,000 | Q9Y2U5; in the data active means binding response below about 67% or above about 130%
ATG4B conf = ATG4B (human) inhibition, single-dose confirmed | shares compounds with ATG4B inh | ATG4B protease fluorescent substrate cleavage assay | inhibition, % at 8.33 µM | hit rate 92% among 320 | AID 504757; in the data active means inhibition above about 39%
PLA2 ctr = inhibits human PLA2, flagging false ATG4B inhibitors | shares compounds with ATG4B inh | purified PLA2, NBD-C6-HPC fluorescence, 45 min | inhibition, % at 8.33 µM | hit rate 66% among 1,600; in the data active means inhibition above about 50%
Hits are given with their value; i = inactive; nt = no result shown.

SMILES | UBC13 polyUb | MEKK3 PB1 HTS | ATG4B inh | MEKK2mut PB1 HTS | PREPL inhibitor | MEKK2 WT-MEK5 | PLA2 ctr | others
CC1CC(C)CN(C(=O)c2ccc3ccccc3c2)C1 (stereo not given) | i | nt | 54 | nt | i | nt | 50
CCCOC(=O)Nc1sc2c(c1C(N)=O)CCCC2 | i | i | i | i | i | i | nt
O=c1oc2ccccc2cc1-c1csc(NN=C2CCCCC2)n1 | i | i | 41 | i | i | i | 66
Cc1ccc(S(=O)(=O)NCc2c(Cl)cccc2Oc2ccccc2)cc1 | i | i | 63 | i | i | i | 59
CCOC(=O)CSc1nc2ccccc2c(=O)n1CC(C)C | i | i | 57 | i | i | i | 56
C#CCOCCOCCOCCNc1nc(N2CCOCC2)nc(N2CCN(C(=O)CCCCCCCCCCNC(=O)[C@@H](CCC(=O)O)n3cc(CCCCCN)nn3)CC2)n1 | i | nt | i | nt | i | nt | nt
Cc1ccc(Nc2c(-c3ccccc3)nc3cnccn23)cc1 | i | i | i | i | i | i | nt
O=C(Nc1c(C(=O)O)oc2ccc(Br)cc12)c1ccccc1 | i | i | 48 | i | i | i | 57
O=C(NCC(c1ccco1)N1CCc2ccccc21)C(=O)Nc1ccc(F)cc1F (stereo not given) | i | nt | i | nt | i | nt | nt
O=C(NC(CSSCC(NC(=O)c1ccccc1)C(=O)O)C(=O)O)c1ccccc1 (stereo not given) | i | i | i | i | i | i | nt
COc1cccc(-c2nc(SCC(=O)Nc3nc(-c4ccccc4)c(C)s3)[nH]c(=O)c2C#N)c1 | i | i | 42 | i | i | i | i | ATG4B conf=75
C=CCC[C@@H](Cc1ccc(F)cc1)C(=O)OC[C@@H](NC(=O)[C@H](CC=C)CC(=O)N(CCO)Cc1ccccc1)c1ccccc1 | i | nt | 53 | nt | i | nt | 76
COc1ccc(-c2nnc(CSc3nc4ccccc4c(=O)n3CC(C)C)o2)cc1OC | i | i | 45 | i | i | i | i | ATG4B conf=74
CCOC(=O)c1c(S(=O)(=O)NC2CCN(C(=O)OCC)CC2)c(C)n(C)c1C | i | i | i | i | i | i | nt
COc1ccc2cc3cc(C(=O)N4CC(C)CC(C)C4)oc3nc2c1 (stereo not given) | i | i | 49 | i | i | i | 54
CCOC(=O)c1cc(-c2c(Cl)cccc2Cl)no1 | i | i | 50 | i | i | i | i
O=C(CSc1ccc(Cl)cc1)Nc1nnc(-c2cccc([N+](=O)[O-])c2)s1 | i | i | i | i | i | i | nt
N#Cc1c(N)[nH]c2ccc(Sc3ccccc3)cc12 | nt | nt | 41 | nt | nt | nt | i | ATG4B conf=68
COc1ccc(-c2cn(Cc3ccc(C(=O)c4ccccc4)cc3)nn2)cc1 | i | i | i | i | i | i | nt
Cc1cc(C)n2nc(-c3ccccc3)cc2n1 | i | i | i | i | i | i | nt
O=C1C(=C(c2ccccc2)c2ccccc2)Nc2ccccc21 | i | i | 43 | i | i | i | 50
Cc1ccccc1OCCn1c(S(=O)(=O)O)nc2c(N)ncnc21 | i | i | i | i | i | i | nt
CN(C)CCCN(C(=O)c1ccc(Br)s1)c1nc2cc3c(cc2s1)OCCO3 | i | nt | i | nt | i | nt | nt
CC1CC(C)CN(S(=O)(=O)c2ccc(C(=O)N3CCCC3)cc2)C1 (stereo not given) | i | i | i | i | i | i | nt
COc1ccc(CNC(=O)CC2C[C@H](C(=O)N3CCCCC3)[C@@]3(C)c4[nH]c5ccccc5c4CCN3C2=O)cc1OC (stereo not given in full) | i | nt | i | nt | i | nt | nt
SMILES | UBC13 polyUb | MEKK3 PB1 HTS | ATG4B inh | MEKK2mut PB1 HTS | PREPL inhibitor | MEKK2 WT-MEK5 | PLA2 ctr | others
NC(=O)c1ccc(C(F)(F)F)n(Cc2c(Cl)cccc2Cl)c1=O | i | i | 47 | i | i | i | i
COc1cc(NS(=O)(=O)c2ccc(Nc3nc(-c4cccc([N+](=O)[O-])c4)cs3)cc2)nc(OC)n1 | i | i | 45 | i | i | i | i | ATG4B conf=78
N/C(=N\N=C\c1ccco1)SC1CC(=O)N(c2ccccc2)C1=O (stereo not given) | i | i | i | i | i | i | nt
O=C(O)c1cc2c(cc1NC(=O)c1ccccc1OC(F)F)OCCCO2 | i | i | 44 | i | i | i | i | ATG4B conf=58
COCCCN(C(=O)Cc1coc2cc(C)c(C)cc12)c1c(N)n(Cc2ccccc2)c(=O)[nH]c1=O | i | nt | i | nt | i | nt | nt
Cc1ccc(S(=O)(=O)N2[C@@H](c3ccc(C(C)(C)C)cc3)C(C(=O)O)=CC[C@H]2c2ccc(Cl)cc2)cc1 | i | nt | 46 | nt | i | nt | 55
Cc1nnc(N2CCCC(C(=O)NCc3cccc(F)c3)C2)c2nn(-c3ccccc3)c(C)c12 (stereo not given) | i | i | 50 | i | i | i | i
CN(CC(O)COc1ccccc1F)C1CCCCC1 (stereo not given) | i | i | i | i | i | i | nt
CCOc1ccc(N2CC(C(=O)NC3CCCC3)CC2=O)cc1 (stereo not given) | i | i | i | i | i | i | nt
NC(=O)c1ccc(Oc2ccc(Cl)c3ccccc23)c([N+](=O)[O-])c1 | i | i | 62 | i | i | i | 54
COc1ccc(S(=O)(=O)N2CCC(C(=O)NCCC(=O)NC3CC3)CC2)cc1 | i | i | i | i | i | i | nt
O=C1NC(=Nc2ccccc2)S/C1=C\c1cccn1-c1ccccc1 | i | i | 68 | i | i | i | 59
Cc1ccc(S(=O)(=O)C2C(=O)N(C)C3(C)CC2c2ccccc2O3)cc1 (stereo not given) | i | i | 66 | i | i | i | 74
O=C(NCCc1ccccn1)c1cc(-c2ccc(Cl)c(Cl)c2Cl)nc2ccccc12 | i | i | i | i | i | i | nt
CCn1cc([N+](=O)[O-])c(C(=O)Nc2ccn(Cc3ccccc3F)n2)n1 | i | i | i | i | i | i | nt
O=C1CC(C2CCCO2)C(=O)N1c1ccc(Cl)c(Cl)c1 (stereo not given) | i | i | i | i | i | i | nt
Cc1nn(Cc2c(F)c(F)c(F)c(F)c2F)c(C)c1NC(=O)c1ccc(COc2ccc(Cl)cc2Cl)o1 | i | i | 88 | i | i | i | 85
O=S(=O)(NC12CC3CC(CC(C3)C1)C2)c1ccc(F)cc1 | i | i | i | i | i | i | nt
C#CCOCCOCCOCCNc1nc(N2CCN(C(=O)[C@H]([C@@H](C)CC)n3cc([C@@H](N)CO)nn3)CC2)nc(N2CCN(C(=O)[C@H](CCCCN)n3cc([C@@H](N)C(C)CC)nn3)CC2)n1 (stereo not given in full) | i | i | i | i | i | i | nt
COc1ccccc1N(C)S(=O)(=O)c1ccc(C(=O)Nc2cccc(S(=O)(=O)N3CCOCC3)c2)cc1 | nt | nt | i | nt | nt | nt | nt
Cc1ccc(-c2cc(C(F)(F)F)c(C#N)c(=O)[nH]2)cc1 | i | i | i | i | i | i | nt
CC(C)[C@H](NS(=O)(=O)c1ccccc1)C(=O)OCC(=O)Nc1ccccc1Sc1ccccc1 | i | i | 94 | i | i | i | 92
COc1ccc2c(CC(=O)NC(Cc3ccc(Cl)cc3)C(=O)O)cc(=O)oc2c1C (stereo not given) | i | i | i | i | nt | i | nt
CC1CC(C)CN(C(=O)c2ccc(S(=O)(=O)N3CC(C)CC(C)C3)cc2)C1 (stereo not given) | i | i | 51 | i | i | i | 66
